Molecules are shown by their SMILES. Results filed as inconclusive are left out. The source made the active and inactive calls. Calls come from the whole dose curve; as a rule, active = well fitted curve in the direction sought with a large enough effect; inconclusive = small, poorly fitted or top-dose-only effect, or another doubt; inactive = no such curve, though single readings can be large or run the other way.
% is set by controls: 0 for no effect and ±100 for the full control effect.

The target of the assay is Metallo-beta-lactamase type 2 (Klebsiella pneumoniae) (UniProt C7C422). The assay is described as follows: qHTS to identify inhibitors of the New Delhi Metallo-beta-lactamase (NDM): assay validation screen against the NCATS LOPAC Collection (AID 1794843).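 Note: nitrocefin turnover by NDM-1 measured as 485 nm absorbance at plateau.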 The conditions noted are these: NDM-1 enzyme, nitrocefin hydrolysis, absorbance 485 nm; series mostly up to 38.4 µM; activity change, negative = inhibition: at the top concentration. An outline of the steps: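 Nitrocefin hydrolysis (50 uM substrate stock) by NDM-1, 2 nM final, was followed by 485 nm absorbance after compound preincubation; buffer was 50 mM HEPES pH 7.0, 1 uM ZnSO4, 0.01% Tween20.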
Chain of Metallo-beta-lactamase type 2 (Klebsiella pneumoniae) (C7C422 whole entry, looked up): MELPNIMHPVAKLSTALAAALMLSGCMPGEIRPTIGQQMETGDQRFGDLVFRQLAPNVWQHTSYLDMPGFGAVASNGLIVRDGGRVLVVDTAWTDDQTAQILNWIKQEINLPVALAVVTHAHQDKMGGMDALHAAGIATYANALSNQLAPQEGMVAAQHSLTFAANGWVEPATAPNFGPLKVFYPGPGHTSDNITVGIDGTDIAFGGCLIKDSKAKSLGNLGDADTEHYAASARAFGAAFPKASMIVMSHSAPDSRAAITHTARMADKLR
On to `CCCn1c(=O)c(C)cn2nc(N)nc12`, for which the “activity change, negative = inhibition” value was -0.53% (inactive).

Consider `CC(C)[C@@H]1CC[C@@H](C)C[C@@H]1P(=O)(c1ccccc1)c1ccccc1`, for which the “activity change, negative = inhibition” value was 0.753% (inactive). The figure for `NC1(C(=O)O)CCc2cc(C(=O)O)ccc21` (stereo not drawn) is 7.37% (inactive); for `CCc1ccc2c(-c3cccc(Cl)c3)nc(=O)n(CC)c2n1` it is 8.8% (inactive); for `N[C@H](C(=O)O)[C@H](O)C(=O)O` it is 0.247% (inactive). The figure for `Cc1cc2c(cc1Cl)N(C(=O)Nc1ccnc3ccccc13)CC2` is -3.91% (inactive); for `Cn1c(=O)[nH]c2ncn(C)c2c1=O` it is -2.79% (inactive); for `NC(N)=N[C@@H](CCC(=O)O)C(=O)O` it is -9.66% (inactive). The figure for `Nc1ncnc2c1c(-c1ccc(Oc3ccccc3)cc1)cn2C1CCCC1` is 0.439% (inactive); for `NC(N)=[N+]1CCc2ccccc2C1` it is 4.89% (inactive); for `CN(C)CCC(c1ccc(Br)cc1)c1ccccn1` (stereo not drawn) it is 6.64% (inactive). Regarding `CN1CCCC1CCOC(C)(c1ccccc1)c1ccc(Cl)cc1` (stereo not drawn), the “activity change, negative = inhibition” value is 5.25% (inactive).

`CO/N=C(\C(=O)N[C@@H]1C(=O)N2C(C(=O)O)=C(CSc3nc(=O)c(O)nn3C)CSC12)c1csc(N)n1` (stereo partly drawn): the “activity change, negative = inhibition” value is -1.1% (inactive).

Values taken from PubChem BioAssay (NCATS).
